{"source": "PubChem BioAssay AID624300", "about": "(Southern Research Specialized Biocontainment Screening …, 2012)", "note": "Out of some 2,400 compounds screened, about 360 (15%) were called active. These entries were drawn from the full list. Potency and affinity values are given separately. A number with no mark means an inactive call.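 How the source made its calls: active means viability falls under 70% at one or more tested concentrations, taken as toxicity; inactive means viability stays over 70% at every dose.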", "data": [{"assay": "HeLa cell cytotoxicity, dose response, cytotoxicity control for MgcRacGAP inhibitor project (AID 624300);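 further: 100% = median of untreated control wells on the same plate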", "details": "CellTiter-Glo luminescence, 24 h; series mostly up to 100 µM; viability: at the top concentration", "values": [{"compound": "Cc1ccc(O)c(C=Nc2ccc3[nH]ncc3c2)c1", "viability": "95.6%"}, {"compound": "Nc1ccc2nc(C3CCCCC3)[nH]c2c1", "viability": "98.5%"}, {"compound": "CCOC(=O)C1Nc2ccc(C(=O)O)cc2C2C=CCC12", "note": "(stereo not given)", "viability": "102%"}, {"compound": "CCOc1cc(/C=N/N2CCN(Cc3ccccc3)CC2)ccc1O", "viability": "98.8%"}, {"compound": "Cc1sc2nc(CN3CCOCC3)nc(N3CCOCC3)c2c1C", "viability": "96.9%"}, {"compound": "O=S(=O)(Nc1ccccc1F)c1cccc(NC(=S)NCCN2CCOCC2)c1", "viability": "98.2%"}, {"compound": "CCN(CC)c1ccc(NC(=O)CN(C)Cc2cccs2)cc1", "viability": "88.1%"}, {"compound": "O=C1/C(=C\\c2ccccc2)CN(C(=O)CCN2CCCCC2)C/C1=C/c1ccccc1", "viability": "134% [at 50 µM]"}, {"compound": "CN(C)S(=O)(=O)c1cc(NC(=O)CNCCN2CCOCC2)ccc1Cl", "viability": "101%"}, {"compound": "COc1cc(/C=N/NC(=O)c2cc(C)oc2C)ccc1O", "viability": "89.2%"}, {"compound": "COC(=O)/C(=C/Nc1ccc(O)cc1)[N+](=O)[O-]", "viability": "96.5%"}, {"compound": "Nc1ccc2c(c1)Cc1cc(N)c(Cl)cc1-2", "viability": "93.7%"}, {"compound": "COc1cc(C(C)n2nnc3ccccc32)ccc1O", "note": "(stereo not given)", "viability": "91%"}, {"compound": "COc1ccccc1OCCCCCCN1CCOCC1", "viability": "97.8%"}, {"compound": "COCCNC(=S)Nc1cc(OC)c(OC)cc1C#N", "viability": "99.9%"}, {"compound": "Oc1ccc(-c2csc(Nc3ccccn3)n2)cc1", "viability": "95.4%"}, {"compound": "NS(=O)(=O)c1ccc(Nc2nc(-c3ccc(O)cc3)cs2)cc1", "viability": "83.6%"}, {"compound": "Cc1nc2ncccn2c1-c1csc(Nc2ccc(O)cc2)n1", "viability": "102%"}, {"compound": "CC(=O)Nc1cccc(-c2csc(NCc3ccccc3)n2)c1", "viability": "93.2%"}, {"compound": "Cc1ccnc(Nc2nc(-c3ccc(O)cc3)cs2)c1", "viability": "91.6%"}, {"compound": "Cc1cc(O)ccc1Nc1nc(-c2cccs2)cs1", "viability": "98%"}, {"compound": "Cc1cc(NS(=O)(=O)c2ccc(Nc3nc(-c4ccc(O)cc4)cs3)cc2)no1", "viability": "89.7%"}, {"compound": "CC(C)Oc1ccc(OCCn2c(=S)[nH]c3c(N)ncnc32)cc1", "viability": "96.8%"}, {"compound": "CSc1ccccc1NC(=O)CN(C)C(C)C(=O)NCc1ccc2c(c1)OCO2", "note": "(stereo not given)", "viability": "93.6%"}, {"compound": "COc1cc(/C=C/C(=O)OCC(=O)Nc2ccc3c(c2)OCO3)ccc1O", "viability": "105%"}, {"compound": "Nn1c(=S)[nH]c2sc3c(c2c1=O)CCCC3", "viability": "90.2%"}, {"compound": "Cc1cc(C)c(OCC(O)CN2CCN(C(=O)c3ccccc3)CC2)c(C)c1", "note": "(stereo not given)", "viability": "97.2%"}, {"compound": "COc1nc(Nc2ccc(O)cc2)nc(OC(C(F)(F)F)C(F)(F)F)n1", "viability": "86.8%"}, {"compound": "O=C(c1cccc(F)c1)N1CCN(Cc2cccc(Br)c2)CC1", "viability": "94.4%"}, {"compound": "OCCN1CCN(C(=S)Nc2cccc(C(F)(F)F)c2)CC1", "viability": "89.7%"}, {"compound": "N#CC1=C(S)N(c2ccc(F)cc2)C(c2cccs2)NC1=O", "note": "(stereo not given)", "viability": "98.2%"}, {"compound": "O=C(O)c1ccc(-c2ccc(/C=c3/sc4nc5ccccc5n4c3=O)o2)cc1Cl", "viability": "104%"}, {"compound": "O=S(=O)(c1ccc2ccccc2c1)N1CCN(C2CCN(Cc3ccccc3)CC2)CC1", "viability": "95.2%"}, {"compound": "O=C(CCCCCNC(=O)c1ccccc1)N/N=C/c1ccc(O)cc1O", "viability": "94.8%"}, {"compound": "O=S(=O)(O)c1cc(Cl)cc(N=Nc2ccc(O)cc2O)c1O", "viability": "99.5%"}, {"compound": "CCc1cc(-c2n[nH]c(CCC(=O)O)c2-c2nc3ccccc3n2C)c(O)cc1O", "viability": "102%"}, {"compound": "COc1ccc2c(c1)Sc1ccccc1N2", "viability": "99.8%"}, {"compound": "Cn1cnc2cc(NCc3ccccc3O)ccc21", "viability": "99.7%"}, {"compound": "CCN(CC)c1ccc(N=Cc2ccccc2[N+](=O)[O-])cc1", "viability": "89.2%"}, {"compound": "CC(=O)OCCNc1cc(N2CCN(C)CC2)c2noc3c2c1C(=O)c1ccccc1-3", "viability": "89.7%"}, {"compound": "CCOc1cc(/C=N\\n2nnnc2N)ccc1O", "viability": "101%"}, {"compound": "CCOc1cc(/C=N/NC(=O)CCn2nc(C)cc2C)ccc1O", "viability": "110%"}, {"compound": "CCN(CC)c1ccc(NC(=O)COC(=O)Cc2ccsc2)cc1", "viability": "101%"}, {"compound": "Nc1c(/C=C2/C=CC(=O)C(O)=C2)c(=O)nc2sc(CC(=O)N3CCCC3)nn12", "viability": "101%"}, {"compound": "OCCCNC(=S)Nc1ccc(Nc2ccccc2)cc1", "viability": "99.7%"}, {"compound": "CC(=O)Nc1ccc(OC(=O)Cc2ccc(Cl)cc2)cc1", "viability": "101%"}, {"compound": "COc1cc(OC)c(OC)cc1CN1CCN(C(=O)c2cccc3ccccc23)CC1", "viability": "81.6%"}, {"compound": "O=c1cc(-c2ccc(O)c(O)c2)oc2cc(O)c(C3OC(CO)C(O)C(O)C3O)c(O)c12", "note": "(stereo not given)", "viability": "103%"}, {"compound": "Oc1ccc(N2CCN(C(=S)NCCc3ccccc3)CC2)cc1", "viability": "119%"}, {"compound": "CC1(C)CNc2cc(N)ccc2S1", "viability": "106%"}, {"compound": "Nc1n[nH]c(=S)n1/N=C1/C(=O)Nc2ccccc21", "viability": "102%"}, {"compound": "CC(C)N1CCN(C(=O)c2cccc(Cl)c2)CC1", "viability": "102%"}, {"compound": "Fc1ccc(CNCc2ccccc2Cl)cc1", "viability": "96.2%"}, {"compound": "Oc1ccc2ccc(Cl)cc2c1", "viability": "105%"}, {"compound": "C=CCc1cc(Cl)ccc1OCCN(C)C", "viability": "97.9%"}, {"compound": "CCN1CCN(CCCOc2ccc(Cl)cc2Br)CC1", "viability": "99.2%"}, {"compound": "CCn1nc(C)c(Br)c1C(=O)Sc1ccccc1Cl", "viability": "86.9%"}, {"compound": "Cc1c(NC(=O)CNCc2ccc3c(c2)OCO3)c(=O)n(-c2ccccc2)n1C", "viability": "99.1%"}, {"compound": "Nc1ccc(N=Nc2ccc(N)cc2)cc1", "viability": "103%"}, {"compound": "COc1cccc(OC)c1NC(=O)CN1CCN(C)CC1", "viability": "100%"}]}]}
